Values joined by “and” are separate entries in the source; they are usually repeats but may differ in a detail not shown here. Identical values can stand only once. Inconclusive results are not listed. Where a call stands in place of a potency, no number is given. Active and inactive are the calls of the source. Unless noted, calls follow the shape of the full dose curve.
Experiments:
[1] = biological target: Glucocorticoid receptor (Homo sapiens) (UniProt P04150); experiment: qHTS assay for small molecule antagonists of glucocorticoid receptor signaling (AID 588533; active = well fitted inhibition curve with a large enough effect in the signal ratio, with a control signal flat, not every such curve was filed as active; the % refers to the signal ratio;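 also: cells stimulated with 2 nM dexamethasone as agonist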)
Chain of Glucocorticoid receptor (Homo sapiens) (P04150 whole entry, looked up): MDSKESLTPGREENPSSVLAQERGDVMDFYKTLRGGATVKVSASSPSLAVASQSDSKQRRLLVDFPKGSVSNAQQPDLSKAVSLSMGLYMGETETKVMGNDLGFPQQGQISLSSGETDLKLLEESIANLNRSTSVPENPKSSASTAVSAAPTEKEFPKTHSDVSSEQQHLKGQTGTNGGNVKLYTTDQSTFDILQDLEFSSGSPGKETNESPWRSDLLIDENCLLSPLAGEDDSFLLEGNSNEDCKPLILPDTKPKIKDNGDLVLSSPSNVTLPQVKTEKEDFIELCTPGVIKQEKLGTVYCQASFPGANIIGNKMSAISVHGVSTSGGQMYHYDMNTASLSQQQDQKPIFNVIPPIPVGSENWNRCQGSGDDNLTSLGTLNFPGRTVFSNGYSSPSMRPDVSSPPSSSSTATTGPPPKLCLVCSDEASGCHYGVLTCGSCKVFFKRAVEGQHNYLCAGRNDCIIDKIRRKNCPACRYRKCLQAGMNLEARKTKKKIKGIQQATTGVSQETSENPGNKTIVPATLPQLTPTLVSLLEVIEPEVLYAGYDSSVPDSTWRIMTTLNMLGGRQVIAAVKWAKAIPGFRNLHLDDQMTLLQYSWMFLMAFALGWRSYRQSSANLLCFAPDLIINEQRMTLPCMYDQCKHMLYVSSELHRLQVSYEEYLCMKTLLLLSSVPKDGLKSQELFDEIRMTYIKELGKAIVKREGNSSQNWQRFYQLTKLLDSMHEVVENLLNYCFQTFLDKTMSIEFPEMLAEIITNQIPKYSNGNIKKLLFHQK
In short: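 Antagonist-mode qHTS: compound titrations added to GRE-bla HeLa cells, then dexamethasone 2 nM final; 18 h, 37 C. CCF4 FRET fluorescence normalized to dexamethasone and DMSO; IC50 from Hill fit.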

[2] = qHTS assay for small molecule antagonists of peroxisome proliferator-activated receptor delta signaling (AID 588535; active = well fitted inhibition curve with a large enough effect in the signal ratio, with a control signal flat, not every such curve was filed as active; the % refers to the signal ratio;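 as to max response: cells co-treated with a PPAR-delta agonist as stimulator during compound exposure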); conditions: HEK293T PPARd-UAS-bla, beta-lactamase FRET ratio, 18 h; 460 nm channel
In short: (§1)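 Inhibition of PPAR-delta response element-driven beta-lactamase expression is measured in HEK293T cells exposed to a compound titration series for 18 hrs at 37 C. Half-maximal inhibition comes from Hill equation fitting.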

[3] = biological target: Peroxisome proliferator-activated receptor delta (Homo sapiens) (UniProt Q03181); experiment: as above
Chain of Peroxisome proliferator-activated receptor delta (Homo sapiens) (Q03181 whole entry, looked up): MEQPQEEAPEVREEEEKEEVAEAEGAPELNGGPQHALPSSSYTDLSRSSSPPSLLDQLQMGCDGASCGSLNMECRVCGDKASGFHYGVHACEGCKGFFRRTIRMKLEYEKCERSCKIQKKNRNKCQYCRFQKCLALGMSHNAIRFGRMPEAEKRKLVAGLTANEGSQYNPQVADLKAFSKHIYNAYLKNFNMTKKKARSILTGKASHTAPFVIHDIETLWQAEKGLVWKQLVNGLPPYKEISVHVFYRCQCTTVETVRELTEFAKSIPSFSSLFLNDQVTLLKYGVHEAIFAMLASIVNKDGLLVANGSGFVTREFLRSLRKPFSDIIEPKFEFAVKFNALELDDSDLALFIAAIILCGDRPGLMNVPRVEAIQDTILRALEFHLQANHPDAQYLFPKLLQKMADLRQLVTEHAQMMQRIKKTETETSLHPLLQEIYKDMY
In short: as §1

[4] = biological target: Peroxisome proliferator-activated receptor gamma (Homo sapiens) (UniProt P37231); experiment: qHTS assay for small molecule agonists of peroxisome proliferator-activated receptor gamma signaling (AID 588536; active = well fitted curve in the direction sought with a large enough effect in the signal ratio, with a control signal flat, not every such curve was filed as active; the % refers to the signal ratio)
Chain of Peroxisome proliferator-activated receptor gamma (Homo sapiens) (P37231 whole entry, looked up): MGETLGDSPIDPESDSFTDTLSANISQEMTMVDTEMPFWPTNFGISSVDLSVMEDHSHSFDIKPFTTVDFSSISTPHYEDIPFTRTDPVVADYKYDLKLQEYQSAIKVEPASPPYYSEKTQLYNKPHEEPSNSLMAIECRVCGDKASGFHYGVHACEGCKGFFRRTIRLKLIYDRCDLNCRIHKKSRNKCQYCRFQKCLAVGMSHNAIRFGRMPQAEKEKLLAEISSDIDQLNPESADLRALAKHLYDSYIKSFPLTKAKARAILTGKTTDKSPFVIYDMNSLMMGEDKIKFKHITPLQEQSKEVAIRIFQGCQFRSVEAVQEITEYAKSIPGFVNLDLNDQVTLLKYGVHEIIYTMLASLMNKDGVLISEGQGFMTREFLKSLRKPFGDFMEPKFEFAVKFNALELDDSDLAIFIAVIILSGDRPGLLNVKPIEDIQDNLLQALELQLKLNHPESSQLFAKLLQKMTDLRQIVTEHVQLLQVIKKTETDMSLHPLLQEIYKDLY
In short: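 Cells were plated and held 6–6.5 h at 37 C, then compounds were added as a titration series. After a further 16 h, CCF4 dye was loaded for 2 h at room temperature and emission at 460/530 nm recorded.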

[5] = biological target: Vitamin D3 receptor (Homo sapiens) (UniProt P11473); experiment: qHTS assay for small molecule antagonists of vitamin D receptor signaling (AID 588541);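 also: receptor activated by calcitriol during compound treatment; series mostly up to about 77 µM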
Chain of Vitamin D3 receptor (Homo sapiens) (P11473 whole entry, looked up): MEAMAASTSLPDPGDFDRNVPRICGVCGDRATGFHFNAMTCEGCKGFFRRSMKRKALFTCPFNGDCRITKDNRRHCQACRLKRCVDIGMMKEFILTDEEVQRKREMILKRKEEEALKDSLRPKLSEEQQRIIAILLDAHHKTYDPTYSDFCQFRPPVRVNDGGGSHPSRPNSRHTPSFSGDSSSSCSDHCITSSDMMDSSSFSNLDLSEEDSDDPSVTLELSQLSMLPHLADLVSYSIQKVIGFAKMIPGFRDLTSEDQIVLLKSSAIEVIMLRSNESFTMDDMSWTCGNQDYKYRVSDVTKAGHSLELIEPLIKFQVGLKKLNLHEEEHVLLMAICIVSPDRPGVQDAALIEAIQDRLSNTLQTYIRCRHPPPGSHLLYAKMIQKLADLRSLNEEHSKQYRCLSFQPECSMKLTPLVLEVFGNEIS
In short: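 VDR-UAS-bla HEK293T cells (2000/well, 2% charcoal-stripped FBS) were treated with titrated compounds plus 1-alpha,25-dihydroxyvitamin D3 (50 nM or 3 nM final) for 16 h at 37 C. CCF4 beta-lactamase fluorescence was read; Hill fits gave IC50.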

[6] = biological target: Vitamin D3 receptor (Homo sapiens) (UniProt P11473); experiment: qHTS assay for small molecule agonists of vitamin D receptor signaling (AID 588543)
In short: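 β-lactamase reporter, VDR-UAS-bla HEK293T, agonist mode. Cells plated 5 h at 37 °C, compound titration 16 h at 37 °C, CCF4 dye 2 h RT, ratio 460/530 nm. Hill fit → EC50, efficacy vs 50 nM 1α,25-(OH)2D3.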

[7] = biological target: Peroxisome proliferator-activated receptor gamma (Homo sapiens) (UniProt P37231); experiment: qHTS assay for small molecule antagonists of peroxisome proliferator-activated receptor gamma signaling (AID 588537; active = well fitted inhibition curve with a large enough effect in the signal ratio, with a control signal flat, not every such curve was filed as active; the % refers to the signal ratio;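 also: reporter cells co-stimulated with 50 nM rosiglitazone agonist during compound treatment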)
In short: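 Compounds are tested as concentration series for inhibition of rosiglitazone-driven (50 nM) reporter expression in GeneBLAzer PPAR-gamma-UAS-bla HEK293 cells. After 16 h at 37 C, CCF4 substrate is added for 2 h at room temperature and blue/green fluorescence is measured.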

Structure (SMILES)	outcome [1]	max response [2]	Potency [3]	outcome [4]	outcome [5]	outcome [6]	outcome [7]
CC(C)(c1cc(Br)c(OCC(Br)CBr)c(Br)c1)c1cc(Br)c(OCC(Br)CBr)c(Br)c1 (stereo not drawn)	inactive	-13.7%	inactive	inactive	inactive	inactive	–
c1ccc2n[nH]nc2c1	–	-32.1%	inactive	inactive	–	–	–
COCCOC(=O)c1ccccc1C(=O)OCCOC	inactive	-2.63%	inactive	inactive	inactive	inactive	inactive
CCCCCCO	inactive	–	–	inactive	inactive	inactive	inactive
Nc1ccccc1[N+](=O)[O-]	inactive	35.9%	–	inactive	–	–	inactive
O=Cc1c(Cl)cccc1Cl	inactive	-29.6%	inactive	inactive	inactive	inactive	inactive
O=C(O[C@@H](C(=O)O)[C@@H](OC(=O)c1ccccc1)C(=O)O)c1ccccc1	inactive	-10.6%	inactive	inactive	–	–	inactive
Nc1ccccc1S(=O)(=O)O	–	-23.8%	inactive	inactive	inactive	inactive	inactive
NC(=O)NC(N)=O	–	34.3%	inactive	inactive	–	–	–
CCCOCC(C)O (stereo not drawn)	–	-0.284%	inactive	inactive	inactive	–	inactive
CC(C)C=O	inactive	-3.06%	inactive	inactive	inactive	inactive	–
Clc1cc(Cl)cc(Cl)c1	inactive	-6.75%	inactive	inactive	inactive	inactive	–
Nc1cc([N+](=O)[O-])ccc1C(=O)O	–	-33% and 11%	inactive	inactive	inactive	inactive	inactive
C=CCCCC	inactive	22.6%	inactive	inactive	–	inactive	inactive
Cc1ccccc1C=O	inactive	–	–	inactive	inactive	inactive	–
Cc1ccc(Br)cc1	inactive	4.44%	inactive	inactive	inactive	inactive	inactive

Structure (SMILES)	outcome [1]	max response [2]	Potency [3]	outcome [4]	outcome [5]	outcome [6]	outcome [7]
O=[N+]([O-])c1cccc(Cl)c1	–	4.21%	inactive	inactive	inactive	inactive	inactive
O=[N+]([O-])c1cccc(C(F)(F)F)c1	inactive	–	–	inactive	inactive	inactive	inactive
OC(CCl)CCl	inactive	–	–	inactive	inactive	inactive	inactive
NS(=O)(=O)O	inactive	-9.24%	inactive	inactive	–	inactive	inactive
Cc1cccc(C)c1	inactive	-14.1%	inactive	inactive	inactive	inactive	inactive
O=C(O)CNC(=O)c1ccc(CO)o1	–	35.1%	inactive	inactive	–	–	inactive
NCCCCCCN	–	-19.3%	inactive	inactive	inactive	inactive	inactive
Cc1cscn1	–	-36.6%	inactive	inactive	inactive	inactive	inactive
CN(C)c1cccc(O)c1	inactive	-10%	inactive	inactive	–	inactive	–
Cc1cccc2cccnc12	–	-4.69%	inactive	inactive	inactive	inactive	inactive
CCCCC(=O)N(C)C	inactive	-15%	–	inactive	inactive	inactive	–
O=Cc1ccccc1Cl	inactive	–	–	inactive	inactive	inactive	inactive
OC/C(Br)=C(\Br)CO	inactive	–	–	inactive	inactive	inactive	inactive
CC(C)(O)C(=O)O	inactive	57.5%	inactive	–	inactive	inactive	–
C/C(C=O)=C/c1ccccc1	inactive	-13.6%	inactive	inactive	–	inactive	inactive
CC(=O)OC(C)=O	inactive	–	–	inactive	inactive	inactive	inactive
